Reference: the supplement of paper PMC6555819

Tested on: VDR:RXRa (NR concentration 270 nM, RXRa partner concentration 90 nM)
Assay: PBM binding z-score (relative to random genomic background probes); higher = stronger binding; sequences stand for … in GC…GCGATTGACAGCGTAGAATGAAGG
Experimental: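 Protein-binding microarray (Agilent 4x180K custom design, double-stranded 60-nt probes: 5' GC cap, 34-nt variable region, 24-nt constant primer region; full probe sequence given). Purified or IVT nuclear receptor:RXRα heterodimers (3:1 NR:RXRα, mostly 270:90 nM) or homodimers were incubated for 1 h in PBS with 2% milk and no ligand, then detected with Alexa488 antibodies. Fluorescence from o1-orientation probes (~5 replicates averaged) was converted to z-scores against 500 random hg19 background probes. Variable regions are seed direct-repeat (DR0–DR5) sites, all their single-nucleotide variants and half-site ablations.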

Sequence | PBM binding z-score
CGAACTAGATCAAGGACAGTGAATCTCCGCACGC | -0.37
CCTAGCATGCCAATCTGGGTCACTCAAGGCTTGA | 0.733
TCTTGTAGATGAAGCAGGTTAAGAAAGCCTGAGT | 0.456
TCTTGTCGATCAAGCAGGTTAAGAAAGCCTGAGT | 0.107
CTCGAAAGGTCGTGCACAGGTGAGTATACCAAAC | 3.8
CCGACTGGGCCATCAGGTCATTGATATCAACGTT | 1.63
CCTCGGAGGACAACAGGAAGTCAGAGCTGCCAGA | -0.718
TCATATAGGTAAACCGGTGAAAGTCCGTAAGTTA | 0.87
CGTCCAAGGTCATCAGGTCAGTGAAAGCGACGTG | 5.43
TCATATAGGTAATTGCTAGGTGAAAGTCCGATCT | 0.884
ATCTCTAGGTAACCAAGTTCAGCGAATGCCGAAC | 4.31
AGATGTAGGTTAAGGGTCATTCAGGTTGGTTCGC | 5.59
CCAGACAGCTGAGAAGGTAACTCAGCCTCGATTA | -0.312
CCTACTGGGACACGAAAGGTCATTGATTCAGTGA | 4.06
GCTATTAGTTGAGAGGGCAACCGAATGATTCTCG | 0.311
ATCTCTAGGTAAAAGTTCAGTGGATCCCGAGGAT | 1.21
ATACCATGGTGATCGTGAGGTCGTTGATACTAAC | 2.03
CGAACTAGGTCAAGGACAGTCAATCTCCGCACGC | 1.61
GCGACTGGGGCATCAGGAGGTTACCATAACTTAA | 0.558
CCTAGCAGGCCAATCTGGGTCAATCAAGGCTTGA | 0.445

Sequence | PBM binding z-score
CCAGACAGGAGAAAGGTAACTCAGTCTGGTACGC | 0.0971
ACTTTCGGGTCAACGAGGTTATAGCACGCGTATA | 7.85
CCTCGGAGGACAACAGGAGGTCAGAGTTGCCAGA | 1.97
TCTAGTTGCTCAAAGGTCACACACTCGAAATGCG | 4.77
CAAACTAGGTCGCAGAGGTCAAAGTCCGTGCGTA | 7.14
CCTCCTGGGCCAAAGGTCATTGATTCCAATGCTC | 4.75
GGAACGAGGGCAACGTTGATAGCATCTGTCGACG | 0.229
TCTTGTAGATCAGAGGTTAAGAAAGCCGAAGCCT | 0.673
TCTCGGAGGACACGAAAGATCAGAGCTCGACATC | 0.0612
ATATGTAGGTTCTCGGGTCATTCAGTTTGCGCAT | 5.04
CCTACTGGGCCAAGGTCGTTGATCAGTCAAAGCA | 0.505
CGAACTAGGTCATTGTCAGGACAGTGAATAGTAA | 2.52
TCTAGTTGGTCACGGAGGTCGCACACGACGGGTA | 4.06
TGAATGAGCTTATAAGATCAGGGAACGTTGCAAA | -0.361
TCGAGTCGGTTAGGGGCATTCAGAATGGCGTCGA | 0.541
ACAGACAGGTGAGTGAAGGTAACACAGCTGGACG | -0.0356
ACAGCCAGGTGATGAAGGTAACTCAGGCTATCAT | -0.126
GGAACGAGGGCAATGTTGATAGCATCTGTCGACG | 0.402
CGTCAAAGTTCAACTAAAGTAACGTAAAGCACGC | 4.08
TAGGCTAGGTCATTGGGCCAGTATAGTACGCATC | 2.03
